Source: PubChem (National Center for Advancing Translational Sciences (NCATS))
Sampled rows, rich in hits. Any-hit rate of the full collection: about 7.9%.
HCMV inh = blocks human cytomegalovirus replication | HFF cells, HCMV-luciferase reporter, 72 h; active compounds read low | activity change, negative = inhibition, % at 57.5 µM | 410,000 tested, 4.5% active; in the data active means activity change below about -60%; inconclusive means no clear call, values can overlap the other calls; inactive means above about -39%
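Inhibition of viral replication was scored as loss of reporter luminescence in HFFs infected with HCMV-luciferase (MOI 1 PFU/cell) for 72 h; compounds tested at 2 doses, normalized to buffer and Salinomycin controls.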
HCV inhibitor = HCV inhibition | Potency, µM (highest dose often 41.8 µM), usual class: inhibitors | Huh7.5.1 HCVcc-Cre infection, luciferase reporter, 44 h | 340,000 tested, 3.4% active | AID 651820; active means well fitted inhibition curve with a large enough effect; inconclusive means small, poorly fitted or top-dose-only effect, or another doubt; inactive means no such curve, though single readings can be large or run the other way
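Infectious HCV cell culture screen: compound-treated cells (1,000/well, pre-plated 4 h) are infected with HCVcc-Cre at roughly 0.5 moi and grown 44 h. Infection is quantified by luciferase signal after 15 min substrate incubation at room temperature.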
Lassa entry inh = Lassa virus entry inhibition. Lassa virus pseudotype entry inhibition, cell reporter. Potency, µM (doses to about 37.9 µM), hits mostly inhibitors. 300,000 tested, 1.2% active. AID 540256; calls by dose curve; tested in HEK293 cells; further: nearly all actives have a fitted effect of over 50% in size
FMDV antiviral = blocks foot and mouth disease virus; FMDV antiviral cell-based qHTS; 410,000 tested, 1.2% active; AID 1159524; Potency, µM (highest dose often 57.9 µM), actives largely listed as inhibitors; calls by dose curve; tested in HEK293T cells; further: read-out not given here; nearly all actives have a fitted effect of over 45% in size
MARV entry inh = Marburg virus entry inhibition | 300,000 tested, 1.8% active | Potency, µM (series often up to 37.8 µM), usual class: inhibitors | Marburg virus pseudotyped entry inhibition, cell reporter; calls by dose curve; tested in HEK293 cells
Large screens that a line does not name were inactive.

O=C(Nc1cccc(Cl)c1)c1ccc(NCCCN2CCOCC2)c([N+](=O)[O-])c1	HCMV inh inconclusive, HCV inhibitor 10µM, Lassa entry inh inconclusive, FMDV antiviral inconclusive, MARV entry inh 10µM
Cc1nc(C)c(C(=O)NN=Cc2ccc(N(CCCl)CCCl)cc2)s1	Lassa entry inh 7.1µM, MARV entry inh inconclusive
NC(=O)C1CCCN(Cc2ccc3c(c2)CN(Cc2ccccc2)CCO3)C1 (stereo not given)	none (no result: HCMV inh, HCV inhibitor, Lassa entry inh, MARV entry inh)
Clc1nc2ccccc2cc1/C=N/Nc1nc2ccccc2[nH]1	Lassa entry inh inconclusive
COc1ccc(C2NCc3ccc4c(c3-n3cccc32)OCO4)cc1O (stereo not given)	HCV inhibitor 0.562µM, Lassa entry inh inconclusive, MARV entry inh 0.631µM (no result: HCMV inh)
COc1ccc(/C=N/Nc2cc(C)nc3ccc(Br)cc23)cc1	HCMV inh -98, HCV inhibitor 6.3µM, Lassa entry inh inconclusive, MARV entry inh 4.5µM
COCC1CCN(Cc2nc(COc3ccccc3)no2)C1 (stereo not given)	none
CC[C@@H](C)[C@H]1O[C@]2(CC[C@@H]1C)C[C@@H]1C[C@@H](C/C=C(\C)[C@@H](O[C@H]3C[C@H](OC)[C@@H](O[C@H]4C[C@H](OC)[C@@H](O)[C@H](C)O4)[C@H](C)O3)[C@@H](C)/C=C/C=C3\CO[C@@H]4[C@H](O)C(C)=C[C@@H](C(=O)O1)[C@]34O)O2	Lassa entry inh inconclusive, MARV entry inh 6.3µM (no result: HCMV inh, HCV inhibitor, FMDV antiviral)
Cc1ccc(NC(=O)c2ccc(NCCCN3CCC(C)CC3)c([N+](=O)[O-])c2)cc1F	HCV inhibitor inconclusive, MARV entry inh inconclusive
CC1CCCN(c2cc3c(cc2F)c(=O)c(S(=O)(=O)c2cccc(Cl)c2)cn3C)C1 (stereo not given)	none (no result: HCV inhibitor, MARV entry inh)
CC(C)c1ccc(NC(=O)C(c2ccc3c(c2)OCO3)N2CCCCC2)cc1 (stereo not given)	none (no result: Lassa entry inh, MARV entry inh)
CN(C)c1ccc(CNS(=O)(=O)c2ccc3[nH]c4c(c3c2)CCCCC4)cc1	HCMV inh -65, Lassa entry inh inconclusive (no result: HCV inhibitor, MARV entry inh)
COc1ccccc1-c1cc2c(Nc3ccc(N4CCN(C)CC4)cc3)nccc2[nH]1	none (no result: HCV inhibitor, Lassa entry inh, FMDV antiviral, MARV entry inh)
Cc1nn(CC(=O)O)c(C)c1C	HCMV inh -89.8, FMDV antiviral inconclusive
COCc1nc(-c2cc(Br)ccc2OC)no1	HCV inhibitor 13µM
COc1ccc(C(=O)c2c(-c3cccc(C)c3)oc3ccc(N4CCOCC4)cc23)cn1	HCMV inh -72.7, HCV inhibitor inconclusive (no result: Lassa entry inh, MARV entry inh)
CC(NC(=O)Cn1ccsc1=N)C12CC3CC(CC(C3)C1)C2 (stereo not given)	Lassa entry inh inconclusive, MARV entry inh 10µM
CN1CCN(c2ccccc2NC(=O)c2ccc(-c3cccc(Cl)c3)o2)CC1	HCV inhibitor inconclusive, FMDV antiviral inconclusive, MARV entry inh 13µM
CCCOC(=O)c1ccc(Oc2c(-c3ccc(O)cc3O)n[nH]c2C)cc1	HCMV inh -76.8, HCV inhibitor inconclusive, Lassa entry inh inconclusive
Cc1ccc(NS(=O)(=O)c2ccc3[nH]c4c(c3c2)CCCCCC4)cc1Cl	HCMV inh -83 (no result: HCV inhibitor, MARV entry inh)
CCOC(=O)[C@]12C[C@@H]3CCN(C(=O)N(C(C)=O)[C@@H]1c1ccccc1)[C@@H]32	none (no result: HCMV inh, HCV inhibitor, Lassa entry inh, FMDV antiviral)
CCN(CC)S(=O)(=O)c1ccc(NC(=O)Nc2cccc(C(F)(F)F)c2)cc1	HCMV inh -105, HCV inhibitor 11µM, Lassa entry inh inconclusive, FMDV antiviral inconclusive, MARV entry inh inconclusive
Cc1ccc(C(C)C)c(OCCSc2nc3ccccc3n2CC(O)CO)c1 (stereo not given)	none (no result: HCV inhibitor)
Cc1ccc(-n2ncc3c(SCC(=O)Nc4cc(C)on4)ncnc32)c(C)c1	HCMV inh inconclusive, Lassa entry inh inconclusive, FMDV antiviral inconclusive, MARV entry inh inconclusive
CCn1nnc(-c2ccccc2NS(=O)(=O)c2ccc(C(=O)OC)cc2)n1	HCV inhibitor inconclusive, Lassa entry inh inconclusive
CC(NC(=O)CNC(=O)c1ccccc1F)c1ccc(-n2ccnc2)cc1 (stereo not given)	none (no result: Lassa entry inh, MARV entry inh)
O=C(NC(=O)c1ccccc1)C1=C(N2CCCC2)COC1=O	none (no result: Lassa entry inh, MARV entry inh)
CC(c1ccccc1)C1C(C#N)=C(N)OC2=C1C(=O)CC(C)(C)C2 (stereo not given)	HCMV inh -64.8
COc1ccc2c(c1)CC(NC(=O)Nc1ccc(NC(C)=O)cc1)CO2 (stereo not given)	none (no result: HCV inhibitor, MARV entry inh)
Cc1ccc(/C=C2\CC(C)CC3=C2NC(=S)NC3c2ccc(C)cc2)cc1 (stereo not given)	HCV inhibitor inconclusive, MARV entry inh inconclusive
Cc1ccc(NS(=O)(=O)c2ccc(NC(=O)c3cccc(NC(=O)C(C)C)c3)cc2)cc1	HCV inhibitor 10µM, Lassa entry inh inconclusive, FMDV antiviral inconclusive, MARV entry inh 13µM
CC(C)(C)c1cc(C(=O)NCCN2CCCC2)cc(C(C)(C)C)c1	HCMV inh inconclusive, Lassa entry inh inconclusive, MARV entry inh inconclusive
O=C(N1CCCC1)C(F)(F)Oc1ccc(F)cc1	none
CCCCc1nc2ccccc2c(=O)n1-c1ccc(Cl)cc1[N+](=O)[O-]	HCMV inh -62.3, MARV entry inh inconclusive
